# Results taken from the supplement of paper PMC6555819.
# Legend:
# Assay in all cases: PBM binding z-score (relative to random genomic background probes); higher = stronger binding; sequences stand for … in GC…GCGATTGACAGCGTAGAATGAAGG
# [1] = test system: FXR:RXRa (NR concentration 270 nM, RXRa partner concentration 90 nM)
# Method in brief: (§1)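 Scanned fluorescence from custom Agilent 4×180K protein-binding microarrays was regression-normalized. Binding z-scores use random background probes as reference. Ligand-free nuclear receptor dimers were incubated on the arrays for 1 h and detected with antibodies against each partner (one per run).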
# [2] = test system: LXRa:RXRa (NR concentration 270 nM, RXRa partner concentration 90 nM)
# Method in brief: as §1
# [3] = test system: LXRa homodimer (NR concentration 270 nM)
# Method in brief: as §1
# [4] = test system: LXRb:RXRa (NR concentration 270 nM, RXRa partner concentration 90 nM)
# Method in brief: as §1
# [5] = test system: LXRb homodimer (NR concentration 270 nM)
# Method in brief: as §1
# [6] = test system: PPARa:RXRa (NR concentration 270 nM, RXRa partner concentration 90 nM)
# Method in brief: as §1
# [7] = test system: PPARg:RXRa (NR concentration 180 nM, RXRa partner concentration 90 nM)
# Method in brief: as §1
# [8] = test system: PPARg:RXRa 270nM:90nM, anti-RXR (NR concentration 270 nM, RXRa partner concentration 90 nM)
# Method in brief: as §1
# [9] = test system: PPARg:RXRa 30nM:10nM, anti-RXR (NR concentration 30 nM, RXRa partner concentration 10 nM)
# Method in brief: as §1
# [10] = test system: PPARg:RXRa 90nM:30nM, anti-RXR (NR concentration 90 nM, RXRa partner concentration 30 nM)
# Method in brief: as §1
# [11] = test system: PPARg:RXRa DBDmut IVT, anti-RXR (DBD mutation: RXRa K156A/R161A, NR concentration 270 nM, RXRa partner concentration 90 nM)
# Method in brief: as §1
# [12] = test system: PPARg:RXRa IVT, anti-PPARg (NR concentration 270 nM, RXRa partner concentration 90 nM)
# Method in brief: as §1
# [13] = test system: PPARg DBDmut:RXRa IVT, anti-PPARg (DBD mutation: PPARg1 K132A/R137A, NR concentration 270 nM, RXRa partner concentration 90 nM)
# Method in brief: as §1
# [14] = test system: PPARg DBDmut IVT, anti-PPARg (DBD mutation: PPARg1 K132A/R137A, NR concentration 270 nM)
# Method in brief: as §1
# [15] = test system: PPARg homodimer (NR concentration 180 nM)
# Method in brief: as §1
# [16] = test system: PXR:RXRa (NR concentration 270 nM, RXRa partner concentration 90 nM)
# Method in brief: as §1
# [17] = test system: PXR homodimer (NR concentration 270 nM)
# Method in brief: as §1
# [18] = test system: RARa:RXR (NR concentration 270 nM, RXRa partner concentration 90 nM)
# Method in brief: as §1
# [19] = test system: RARa homodimer (NR concentration 270 nM)
# Method in brief: as §1
# [20] = test system: RARb:RXRa (NR concentration 270 nM, RXRa partner concentration 90 nM)
# Method in brief: as §1
Sequence,PBM binding z-score [1],PBM binding z-score [2],PBM binding z-score [3],PBM binding z-score [4],PBM binding z-score [5],PBM binding z-score [6],PBM binding z-score [7],PBM binding z-score [8],PBM binding z-score [9],PBM binding z-score [10],PBM binding z-score [11],PBM binding z-score [12],PBM binding z-score [13],PBM binding z-score [14],PBM binding z-score [15],PBM binding z-score [16],PBM binding z-score [17],PBM binding z-score [18],PBM binding z-score [19],PBM binding z-score [20]
TCTCGGAGGACACGAAAGGTCAGAGCACGACATC,2.91,3.73,3.12,3.29,0.0344,3.63,1.64,2.76,2.25,2.42,1.29,1.57,0.69,-0.292,4.15,4.24,0.7,4.89,2.34,4.09
CCTACTGGGCCAAAGGTAATTGATTCCAATGCTC,-0.451,-0.199,-0.379,-0.0867,-0.845,3.66,8.76,7.99,6.87,8.72,5.36,4.68,0.0261,0.0447,0.234,-0.286,-0.264,-0.0121,-0.474,0.179
GGAACGAGGGCATTCCAGTTGATAGCATGGCGAT,1.15,1.43,-0.298,0.454,-0.264,1.42,0.909,0.848,-0.214,0.301,3.02,2.32,0.37,-0.74,0.527,2.19,0.706,0.917,-0.491,1.81
TAGCCTAGGTCATTGGGCCAGGATAGTACGCATC,3.92,3.17,0.159,1.47,-0.488,3.6,3.36,3.58,0.83,2.29,2.04,3.75,0.235,0.25,0.798,1.05,-0.39,1.99,-0.0581,3.49
CATACTGGGTCAGCTAGGCCAGAGTAGGGACGGC,0.696,0.526,-0.513,0.249,-0.198,2.16,3.45,2.95,0.499,2.06,4.6,5.45,0.321,0.266,0.468,0.34,-0.327,0.776,-0.0823,3.04
GCGACTGAGGCATCAGCAGGTTACCATAACTTAA,-0.539,-0.504,-0.511,-0.382,-0.493,-0.272,0.31,-0.607,-0.469,-0.443,-0.328,-0.559,-1.15,-0.218,-0.486,-0.397,-0.552,0.102,-0.596,-0.298
CCGACTGGGGCATAAGGTTTCCATAAGCCAGCCC,0.03,-0.0633,-0.565,-0.536,-1.41,0.26,1.11,1.75,-0.0792,1.44,3.04,2.38,-1.41,-1.66,-0.419,-0.536,-0.762,-0.479,0.00521,0.514
CGGCAAAGTTCAACTAAGGTAACGTAAAGCACGC,7.42,5.93,2.94,3.99,1.22,5.03,4.7,5.19,1.6,3.81,0.283,1.29,-0.451,-0.173,3.39,5.43,2.72,3.93,0.447,5.16
CCTGCTAGGTTATGGTCAGCTAATCTACAGTATG,-0.0301,-0.0994,-0.554,-0.211,-0.277,-0.0739,-0.279,-0.092,-0.295,-0.423,1.28,0.468,-0.113,0.438,-0.1,-0.197,-0.354,-0.233,0.0671,1
CCTAGCACGCCAATCTGGGTCACTCAAGGCTTGA,0.513,0.503,-0.0137,0.788,-0.333,2.88,1.61,2.16,-0.246,1.13,3.75,4.76,-0.107,-0.39,0.751,0.751,-0.246,1.13,0.0845,1.06
AATCAAAGTTCATCTAGGTAACGTAAGATATGCT,6.64,6.2,7.11,4.15,2.37,4.75,4.35,4.25,2.04,3.19,0.153,2.87,1.79,1.11,2.75,4.95,7.06,3.24,1.38,5.22
TCTAGGAGGCCAGAGGGTCACTCAAGAGGTACGG,1.5,0.891,-0.426,0.559,-1.15,2.65,1.87,3.02,2.76,2.99,1.84,1.03,-0.0331,-0.364,0.662,1.42,-0.35,2.08,-0.215,2.58
TCTAGTTGGTCACGGATGTCACACACGACGGGTA,0.669,0.373,0.422,0.666,0.393,1.18,1.32,2.25,3.22,2.84,2.2,2.89,1.14,1.42,1.14,0.836,-0.124,0.724,0.648,1.88
